Data reported in PubChem BioAssay AID1159580 (chemical genetic matrix, 2015).
Screen size: about 5,500 compounds; about 2,000 (36%) were called active. About 18% were inconclusive and are not listed. Rule as the data show it: active = normalized growth mostly below about 0.91 (no sharp cut-off); inconclusive = no clear call, values can overlap the other calls; inactive = mostly above about 0.92. This is one part of the list.

Experiment: chemical genetic growth profiling, strain panel (AID 1159580);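 also: tested at 20 µM; growth read once vehicle control cultures reached saturation at 30 °C; 1 = growth at the plate median or of vehicle wells; lower values mean less growth of the strain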
Conditions: growth OD
[1] = S. cerevisiae deletion strains, locus YGR229C, strain SMI1, active compounds read low
[2] = S. cerevisiae deletion strains, locus YMR307W, strain GAS1, active compounds read low

Measured: normalized growth

COc1cc2c(c(OC)c1OC)-c1ccc(OC)c(=O)cc1C(NC(C)=O)CC2 (stereo unspecified)
inactive: S. cerevisiae deletion strains, locus YAL040C, strain CLN3, active compounds read low 0.95 | S. cerevisiae deletion strains, locus YDR150W, strain NUM1, active compounds read low 1.03 | S. cerevisiae deletion strains, locus YDR363W, strain ESC2, active compounds read low 1 | S. cerevisiae deletion strains, locus YER002W, strain NOP16, active compounds read low 1.01 | [1] 1 | [2] 0.984 | S. cerevisiae deletion strains, locus YNL153C, strain GIM3, active compounds read low 1.06 | S. cerevisiae deletion strains, locus YNL175C, strain NOP13, active compounds read low 1.01 | S. cerevisiae deletion strains, locus YNL197C, strain WHI3, active compounds read low 1.01 | S. cerevisiae deletion strains, locus YNL224C, strain SQS1, active compounds read low 1 | S. cerevisiae deletion strains, locus YOR083W, strain WHI5 (second series), active compounds read low 1.02

COc1cc2c(c(OC)c1OC)-c1ccc(O)c(=O)cc1[C@@H](NC(C)=O)CC2
inactive: S. cerevisiae deletion strains, locus YBR021W, strain FUR4, active compounds read low 0.865 | S. cerevisiae deletion strains, locus YBR229C, strain ROT2, active compounds read low 0.962 | S. cerevisiae deletion strains, locus YCL029C, strain bik1, active compounds read low 0.982 | S. cerevisiae deletion strains, locus YDL192W, strain arf1, active compounds read low 0.978 | S. cerevisiae deletion strains, locus YDR318W, strain mcm21, active compounds read low 0.94 | S. cerevisiae deletion strains, locus YDR388W, active compounds read low 1 | S. cerevisiae deletion strains, locus YDR502C, strain sam2, active compounds read low 0.93 | S. cerevisiae deletion strains, locus YER110C, active compounds read low 1.03 | S. cerevisiae deletion strains, locus YER155C, strain BEM2, active compounds read low 0.98 | S. cerevisiae deletion strains, locus YGL078C, strain dbp3, active compounds read low 0.957 | S. cerevisiae deletion strains, locus YGR135W, strain pre9, active compounds read low 0.945 | S. cerevisiae deletion strains, locus YGR252W, strain gcn5, active compounds read low 0.879 | S. cerevisiae deletion strains, locus YHR094C, strain hxt1, active compounds read low 0.988 | S. cerevisiae deletion strains, locus YHR200W, strain rpn10, active compounds read low 0.977 | S. cerevisiae deletion strains, locus YIR030C, strain dcg1, active compounds read low 0.988 | S. cerevisiae deletion strains, locus YJL168C, strain set2, active compounds read low 1 | S. cerevisiae deletion strains, locus YKL009W, strain mrt4, active compounds read low 0.984 | S. cerevisiae deletion strains, locus YKL068W, active compounds read low 0.968 | S. cerevisiae deletion strains, locus YLR102C, strain apc9, active compounds read low 1.02 | S. cerevisiae deletion strains, locus YLR262C, strain YPT6, active compounds read low 0.72 | S. cerevisiae deletion strains, locus YLR342W, strain FKS1 (second series), active compounds read low 0.801 | S. cerevisiae deletion strains, locus YLR371W, strain rom2, active compounds read low 0.933 | S. cerevisiae deletion strains, locus YLR418C, strain cdc73, active compounds read low 0.841 | S. cerevisiae deletion strains, locus YML032C, strain rad52, active compounds read low 1 | S. cerevisiae deletion strains, locus YML124C, strain tub3, active compounds read low 1 | S. cerevisiae deletion strains, locus YMR078C, strain ctf18, active compounds read low 1.01 | S. cerevisiae deletion strains, locus YMR223W, strain ubp8, active compounds read low 0.938 | S. cerevisiae deletion strains, locus YNL250W, strain rad50, active compounds read low 0.968 | S. cerevisiae deletion strains, locus YNL307C, strain MCK1, active compounds read low 1.01 | S. cerevisiae deletion strains, locus YNR052C, strain pop2, active compounds read low 0.961 | S. cerevisiae deletion strains, locus YOL012C, strain htz1 0.984 | S. cerevisiae deletion strains, locus YOL147C, strain pex11, active compounds read low 1.01 | S. cerevisiae deletion strains, locus YOR136W, strain idh2, active compounds read low 0.988 | S. cerevisiae deletion strains, locus YOR144C, strain elg1, active compounds read low 0.97 | S. cerevisiae deletion strains, locus YOR184W, strain ser1, active compounds read low 1 | S. cerevisiae deletion strains, locus YOR316C, strain cot1, active compounds read low 1.02 | S. cerevisiae deletion strains, locus YPR119W, strain clb2, active compounds read low 1.03 | S. cerevisiae deletion strains, locus YPR141C, strain kar3, active compounds read low 0.997 | S. cerevisiae deletion strains, locus YPR163C, strain tif3, active compounds read low 1.01 | S. cerevisiae deletion strains, locus YPR167C, strain met16, active compounds read low 0.929
active: S. cerevisiae deletion strains, locus YDL035C, strain GPR1, active compounds read low 0.543 | S. cerevisiae deletion strains, locus YDL074C, strain BRE1, active compounds read low 0.515 | S. cerevisiae deletion strains, locus YDL101C, strain DUN1, active compounds read low 0.715 | S. cerevisiae deletion strains, locus YDL134C, strain PPH21, active compounds read low 0.87 | S. cerevisiae deletion strains, locus YDL185W, strain tfp1, active compounds read low 0.323 | S. cerevisiae deletion strains, locus YDR101C, strain arx1, active compounds read low 0.904 | S. cerevisiae deletion strains, locus YDR162C, strain NBP2, active compounds read low 0.382 | S. cerevisiae deletion strains, locus YEL061C, strain CIN8, active compounds read low 0.819 | S. cerevisiae deletion strains, locus YER167W, strain BCK2, active compounds read low 0.798 | S. cerevisiae deletion strains, locus YGL086W, strain mad1, active compounds read low 0.882 | S. cerevisiae deletion strains, locus YGL248W, strain PDE1, active compounds read low 0.744 | S. cerevisiae deletion strains, locus YGR078C, strain PAC10, active compounds read low 0.729 | [1] 0.247 | S. cerevisiae deletion strains, locus YHR030C, strain SLT2, active compounds read low 0.879 | S. cerevisiae deletion strains, locus YHR079C, strain IRE1 (second series), active compounds read low 0.851 | S. cerevisiae deletion strains, locus YHR129C, strain ARP1, active compounds read low 0.764 | S. cerevisiae deletion strains, locus YIL066C, strain RNR3, active compounds read low 0.543 | S. cerevisiae deletion strains, locus YIL073C, strain SPO22, active compounds read low 0.355 | S. cerevisiae deletion strains, locus YIL125W, strain kgd1, active compounds read low 0.881 | S. cerevisiae deletion strains, locus YJL095W, strain BCK1, active compounds read low 0.722 | S. cerevisiae deletion strains, locus YJL134W, strain LCB3, active compounds read low 0.913 | S. cerevisiae deletion strains, locus YJL187C, strain SWE1 (second series), active compounds read low 0.59 | S. cerevisiae deletion strains, locus YJR043C, strain POL32, active compounds read low 0.55 | S. cerevisiae deletion strains, locus YKL085W, strain MDH1 (second series), active compounds read low 0.91 | S. cerevisiae deletion strains, locus YKL085W, strain MDH1, active compounds read low 0.91 | S. cerevisiae deletion strains, locus YKL190W, strain CNB1, active compounds read low 0.593 | S. cerevisiae deletion strains, locus YKR001C, strain vps1, active compounds read low 0.889 | S. cerevisiae deletion strains, locus YLR039C, strain RIC1, active compounds read low 0.454 | S. cerevisiae deletion strains, locus YLR058C, strain SHM2, active compounds read low 0.691 | S. cerevisiae deletion strains, locus YLR268W, strain sec22, active compounds read low 0.852 | S. cerevisiae deletion strains, locus YLR330W, strain CHS5, active compounds read low 0.886 | S. cerevisiae deletion strains, locus YML016C, strain PPZ1, active compounds read low 0.829 | [2] 0.577 | S. cerevisiae deletion strains, locus YNL067W, strain RPL9B, active compounds read low 0.732 | S. cerevisiae deletion strains, locus YNL233W, strain BNI4, active compounds read low 0.81 | S. cerevisiae deletion strains, locus YNL271C, strain bni1, active compounds read low 0.843 | S. cerevisiae deletion strains, locus YNL298W, strain CLA4, active compounds read low 0.891 | S. cerevisiae deletion strains, locus YNL322C, strain KRE1, active compounds read low 0.639 | S. cerevisiae deletion strains, locus YOL006C, strain TOP1, active compounds read low 0.198 | S. cerevisiae deletion strains, locus YOR061W, strain CKA2, active compounds read low 0.753 | S. cerevisiae deletion strains, locus YOR069W, strain VPS5, active compounds read low 0.896 | S. cerevisiae deletion strains, locus YPL055C, strain LGE1, active compounds read low 0.436 | S. cerevisiae deletion strains, locus YPL241C, strain CIN2, active compounds read low 0.9 | S. cerevisiae deletion strains, strain wtn01, active compounds read low 0.881 | S. cerevisiae strains, strain wild type, active compounds read low 0.285
